# ± gives the standard deviation.
# System: MILI (PIWIL2) piRISC loaded with piRNA #1 (26 nt)
# Test: pre-steady-state target cleavage rate (min^-1); guide: piRNA #1 5'p-UGAGGUAGUAGGUUGUAUAGUAUCCA; MIWI and MILI are mouse PIWI proteins and EfPiwi is from a freshwater sponge; tags in brackets are library labels; higher = faster piRNA-guided slicing of the target
# Conditions: auxiliary factor: 500 nM mouse GTSF1
# In short: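 Cleave-'n-Seq: 1 nM active affinity-purified piRISC with one synthetic guide and 0.1 nM transcribed, DNA-blocked target RNA library were mixed, with or without 500 nM GTSF1 partner protein, in HEPES–potassium acetate buffer at 33 °C for 0–8 or 0–960 min. Uncleaved targets were sequenced and normalised to depth and to weakly complementary targets, three trials were pooled, and k3 was capped at 0.0001 min^-1. The pre-steady-state cleavage rate was fitted […].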
row,Sequence,pre-steady-state target cleavage rate
1,GGAGACCUAUGAUAUCAACUCUACUACCUCA,< 0.0001
2,GGAGACCUAUGAAUACAUGCUACUACCUCA,0.00268 ± 0.0026
3,GGAGACCUAUCUAUACAACCUAGAACCUCA,0.00829 ± 0.0026
4,GGAGACCUAUGAUAACAACCUACUAACCUCA,0.00664 ± 0.002
5,GGAGACGAUACUUUACAACCUACAACCUCA,0.0642 ± 0.013
6,GGAGAGGAUACUAUACACCUACUACCUCA,0.0354 ± 0.0068
7,GGAGACCUAUGAAACAACCUACUACCUCA,0.00673 ± 0.0031
8,GGAGACCUAUGAUAACAACCUUCUACCUCA,0.0024 ± 0.0021
9,GGAGACGUUACUAUACAACCUACAACCUCA,0.114 ± 0.015
10,GGAGACCUAUGUAUACAACCUACUAUCUCA,0.0416 ± 0.0058
11,GGAGACCUAUGAUUACAACCUAUCUACCUCA,0.00755 ± 0.003
12,GGAGACCUAUGUAUACAACCUACUACCCA,0.0226 ± 0.0055
13,GGAGACCUAUGAUUACAACCUACUACCUA,0.00393 ± 0.0024
14,GGAGACCUAUGUAUACAACCUACUACCCCA,0.045 ± 0.011
15,GGAGACCUUACUAUAGAUCCUACUACCUCA,0.204 ± 0.017
16,GGAGACCUAUGUAUACAACCUACUAGCUCA,0.0155 ± 0.0035
17,GGAGACCUAUGUAUUCAACGUACUACCUCA,0.00676 ± 0.0018
18,GGAGACCUAUGAUAUGUACCUACUUGCUCA,< 0.0001
19,GGAGACCUUACUAUACAAGCAACUACCUCA,0.0104 ± 0.0031
20,GGAGACGAUACUAAACAACCUACUAGCUCA,0.111 ± 0.019

row,Sequence,pre-steady-state target cleavage rate
1,GGAGACGGUACUAUACAACCUACUACCUCA,0.187 ± 0.016
2,GGAGACCUAUGAUAUGAACCUACAACGUCA,< 0.0001
3,GGAGACCUAUGAAUACAACCUAAUACCUCA,0.00363 ± 0.0026
4,GGAGACCAUACUAAACAACGUACUACCUCA,0.0192 ± 0.003
5,GGAGACCUAUGUAUACUACCUACUUCCUCA,0.0346 ± 0.0069
6,GGAGACCUAUGAUUACAACCUACUAUCUCA,0.00332 ± 0.0022
7,GGAGUGGAUAGUUUACAACCUACUACCUCA,0.11 ± 0.0082
8,GGAGACCUUACUAAACAACCUACUACCUGA,0.0914 ± 0.017
9,GGAGACCUAUGAUAAUCAACCUACUACCUCA,0.00294 ± 0.0029
10,GGAGACCUAUGUAUACAACCUAAUACCUCA,0.0196 ± 0.0049
11,GGAGACCAUACUUUACAUCCUACUACCUCA,0.296 ± 0.029
12,GGAGACCAUACUAUAGAACCUACUACGUCA,0.0697 ± 0.013
13,GGAGACCUUACUAUACAAGCUUCUACCUCA,0.036 ± 0.0065
14,GGAGACCUAUGUAAACAUCCUACUACCUCA,0.0128 ± 0.0025
15,GGAGACCUAUGAUAUGACCUACUACCUCA,0.0053 ± 0.0031
16,GGAGACCUAACAAUACAACCUACUUCCUCA,0.0651 ± 0.019
17,GGAGACCUAUGAUUACUACCUACUAGCUCA,0.0036 ± 0.0032
18,GGAGACCUAUGAAUACAACCUAUCUACCUCA,0.00974 ± 0.0026
19,GGAGACCUAUGAUAUCAUGCUACUACCUCA,< 0.0001
20,GGAGACCUAUGUAAACAAGCUACUACCUCA,0.0459 ± 0.0073
